This note sets out measurements from PubChem BioAssay.

The target of assay [1] is Tumor necrosis factor receptor superfamily member 10B (Homo sapiens) (UniProt O14763). The assay is described as follows: viability loss of caspase-8 NB7 cells with TRAIL – with/without TRAIL, luminescence panel, confirmation (AID 651596). The conditions noted are these: NB7 neuroblastoma + caspase-8, TRAIL sensitization, NB7 Caspase-8, with TRAIL, mean of runs, at 10 µM, stronger effect = higher value.

Assay in assay [2]: as above
The conditions noted are these: NB7 neuroblastoma + caspase-8, without TRAIL, NB7 Caspase-8, without TRAIL, mean of runs, at 10 µM.

Sequence of Tumor necrosis factor receptor superfamily member 10B (Homo sapiens) (O14763 whole entry, looked up): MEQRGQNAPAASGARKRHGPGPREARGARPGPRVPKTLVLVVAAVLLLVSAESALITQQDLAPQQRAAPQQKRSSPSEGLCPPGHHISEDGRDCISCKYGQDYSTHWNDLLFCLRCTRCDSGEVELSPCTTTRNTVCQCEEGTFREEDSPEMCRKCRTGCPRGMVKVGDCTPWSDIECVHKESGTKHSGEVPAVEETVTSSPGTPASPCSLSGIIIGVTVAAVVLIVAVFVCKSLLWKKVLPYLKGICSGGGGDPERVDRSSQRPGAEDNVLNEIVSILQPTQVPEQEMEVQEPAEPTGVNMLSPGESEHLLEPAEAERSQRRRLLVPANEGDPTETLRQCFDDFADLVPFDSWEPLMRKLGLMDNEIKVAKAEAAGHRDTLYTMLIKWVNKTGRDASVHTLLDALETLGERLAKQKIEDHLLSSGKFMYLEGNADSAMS

With `CC(=O)n1cc(N(C(=O)CCl)c2ccc([N+](=O)[O-])cc2)c2ccccc21`, the activity in assay [1] amounted to 97.8%; in assay [2], 99.3%.

Take `CCCCN=C1NN=C(c2ccc3c(c2)OCCO3)CS1`: the activity in assay [1] was 47.9%; in assay [2], 31.8%.

On to `COc1cccc(Nc2nc(N)nc(CCl)n2)c1`, for which the activity in assay [1] was found to be 98.4%; in assay [2], 92%.

For the compound `Cc1ccccc1Nc1nc(N)nc(CCl)n1`, the activity was found to be 98.5% in assay [1] and 96.2% in assay [2].

In the case of `O=C(Nc1nc(=O)c2ccccc2s1)c1ccc(F)cc1`, the activity in assay [1] came out at 64.8%; in assay [2] it was 72.2%.

For the compound `O=C(NC(=S)Nc1ccccn1)c1ccccc1`, the results for the activity in assay [1] and in assay [2] were 77.8% and 76.8%, respectively.

With `COc1cc2c3nnc(-c4ccc(F)cc4)c-3cn(Cc3ccccc3)c2cc1OC`, the activity was found to be 40.5% in assay [1] and 57.5% in assay [2].

In the case of `Clc1ccc(CSc2nc3ccncc3[nH]2)cc1`, the activity in assay [1] came out at 96.8%; in assay [2], 96.1%.

As for `O=C(/C(=C/c1ccc(Cl)cc1)c1nc2ccccc2[nH]1)c1ccccc1`, the values for the activity in assay [1] and in assay [2] were 84.1% and 85.1%, respectively.

Regarding `COc1cccc(/C=C/C(=O)Nc2ccc3c(c2)OCCO3)c1OC`, the activity in assay [1] came to 83.7%; in assay [2], 82%.

As to `Cc1ccc(CSc2nc3ncccc3[nH]2)cc1`, the activity was found to be 71% in assay [1] and 68.2% in assay [2].

In the case of `Cc1ccc(-c2cn3cc([N+](=O)[O-])ccc3n2)cc1`, the activity in assay [1] amounted to 50.9%; in assay [2], 41.5%.

For the compound `O=C(Nc1nc2c(F)cc(F)cc2s1)c1ccccn1`, the activity in assay [1] worked out at 61.9%; in assay [2], 64.5%.

With `C=C1CC2(CC(c3ccccc3)OC(c3ccccc3)C2)OC1=O` (centres undefined), the activity in assay [1] is 47%; in assay [2], 73.1%.

Turning to `COc1cccc(C(=O)Oc2c(CN3CCOCC3)cc(Cl)c3cccnc23)c1`, the activity turned out to be 49% in assay [1] and 60.3% in assay [2].

With `O=C(N/N=C/c1cc(O)ccc1[N+](=O)[O-])c1ccc2c(c1)OCCO2`, the activity in assay [1] stood at 91%; in assay [2], 87.7%.

`Cc1ccccc1/C=C/c1nc2ccccc2c(=O)[nH]1`: the activity was found to be 56.1% in assay [1] and 58.7% in assay [2].

With `COC(=O)c1c(NC(=O)COc2ccc(Cl)cc2Cl)sc2c1CC(C)(C)NC2(C)C`, the activity in assay [1] came to 98.7%; in assay [2], 99.3%.

In the case of `O=C(NC(=S)Nc1nc2ccccc2s1)c1ccco1`, the activity in assay [1] came to 77.7%; in assay [2], 64.4%.

Consider `C#Cc1ccc(NC(=O)C2(C)CCN2C(=O)Cc2ccc(-c3ccccc3)cc2)cc1` (centres undefined), for which the activity in assay [1] is 94.4%; in assay [2], 68.4%.

Regarding `Cc1ccsc1/C=N/NC(=O)c1ccc2c(c1)OCCO2`, the activity in assay [1] was determined as 75.9%; in assay [2], 68.2%.

On to `OC(c1ccccc1)(c1ccccc1)C1CCN(CCCOc2ccc3c(c2)CCCC3)CC1`, for which the results for the activity in assay [1] and in assay [2] were 38% and 48.9%, respectively.

Turning to `CC(C)N(Cc1ccccc1)C(=O)COC(=O)c1cnc(Cl)c(Cl)c1`, the activity in assay [1] was determined as 81.2%; in assay [2], 72%.

As for `CC(=O)Nc1cc(-c2cccc(C(=O)NCCN(C)C)c2)cn2c(-c3cccc(C(F)(F)F)c3)cnc12`, the activity is 65.3% in assay [1] and 89.8% in assay [2].

As for `CCOc1cc(NC2CS(=O)(=O)CC2O)c(OCC)cc1NC(=O)c1ccccc1` (centres undefined), the values for the activity in assay [1] and in assay [2] were -26.1% and -33.2%, respectively.

Turning to `N#Cc1c(/N=C/c2cccs2)sc2c1CCCCC2`, the results for the activity in assay [1] and in assay [2] were 65.7% and 35.4%, respectively.

For the compound `O=S(=O)(c1ccc(Br)cc1)N1CCN(c2ccc3nnc(-c4ccccc4)n3n2)CC1`, the results for the activity in assay [1] and in assay [2] were 76.2% and 64.3%, respectively.

Turning to `Cc1oc(-c2nc3ccccc3n2C)cc1C(=O)c1ccccc1`, the figures for the activity in assay [1] and in assay [2] were 81.4% and 81%, respectively.

Regarding `Cc1ccc(Cl)cc1N1CCN(C(=O)c2noc(C)c2[N+](=O)[O-])CC1`, the activity in assay [1] is 99.3%; in assay [2], 97.1%.

`CCc1ccc2nc(N(CCCN(C)C)C(=O)c3ccc(S(=O)(=O)N4CCc5ccccc5C4)cc3)sc2c1`: the activity in assay [1] came out at 68.4%; in assay [2], 64%.

As to `CN(C)c1ccc(-c2nc3ccccc3n2C)cc1`, the values for the activity in assay [1] and in assay [2] were 92.3% and 89.8%, respectively.

In the case of `O=C1Nc2ccccc2N(C(=O)c2ccc3ccccc3c2)C1c1nc2ccccc2[nH]1` (centres undefined), the activity in assay [1] stood at 48.1%; in assay [2] it was 43.4%.

For the compound `Cc1cc2[nH]c3c4ccccc4nc(C)c3c2cc1C`, the activity in assay [1] was found to be 99.5%; in assay [2], 99.8%.

Regarding `O=[N+]([O-])c1ccc(N2CCN(Cc3ccccc3)CC2)c2c1no[n+]2[O-]`, the activity in assay [1] stood at 99.2%; in assay [2] it was 99.1%.

On to `COc1ccc2cc(CNCCOCCOCCNCc3ccc4cc(OC)ccc4c3)ccc2c1`, for which the activity is -7.05% in assay [1] and -2.75% in assay [2].

`Oc1ccccc1C=Nc1ccccc1-c1nc2ccccc2[nH]1`: the activity in assay [1] turned out to be 7.4%; in assay [2] it was 1.85%.

With `CCOc1ccc(-c2c(C#N)c(N)nc3c2c(=O)n(C)c(=O)n3C)cc1OC`, the activity in assay [1] was -4.4%; in assay [2], -21.2%.

As to `Cc1ccc(-c2nc3ccccc3[nH]2)s1`, the activity in assay [1] came out at 58.9%; in assay [2], 58.2%.

For the compound `CC(=O)CSc1ccc(-c2nc3ccccc3[nH]2)cn1`, the activity in assay [1] was 92.1%; in assay [2], 92.5%.

For `O=C(Oc1c(CN2CCOCC2)cc(Cl)c2cccnc12)c1ccc(F)cc1`, the activity in assay [1] came to 53.5%; in assay [2] it was 56.1%.

For `COc1ccc(CC(=O)Nc2cccc(-c3nnc(-c4ccccc4)o3)c2)cc1OC`, the activity was determined as 78.9% in assay [1] and 59.8% in assay [2].

In the case of `CCOC(=O)c1ccc(NC(=O)c2nc[nH]c2C(=O)NCCNC(=O)c2[nH]cnc2C(=O)Nc2ccc(C(=O)OCC)cc2)cc1`, the results for the activity in assay [1] and in assay [2] were 99.4% and 99.5%, respectively.

For `CCOc1ccc(OCC)c(NC(=O)C2CCN(c3nn4c(=O)cc(C)nc4s3)CC2)c1`, the activity turned out to be 82% in assay [1] and 81.3% in assay [2].

Consider `CCc1sc(C(=O)N2CCc3ccccc32)cc1C`, for which the activity turned out to be 46.1% in assay [1] and 44.7% in assay [2].

With `Cc1ccc(C2=NS(=O)(=O)N(C)C(C(=O)NCc3cccs3)=C2)cc1`, the activity in assay [1] is 5.95%; in assay [2] it was 0.8%.

For the compound `Cc1onc(-c2c(F)cccc2Cl)c1C(=O)Nc1nc2ccccc2[nH]1`, the activity in assay [1] is 31.9%; in assay [2], 30.2%.

`O=C(Cn1c2ccccc2c(=O)c2ccccc21)N/N=C/c1cc([N+](=O)[O-])ccc1N1CCCCCC1`: the values for the activity in assay [1] and in assay [2] were 49.8% and 48%, respectively.
